# Source: PubChem BioAssay (Tox21)
# Inconclusive results are not listed. Entries that show only a call come without a potency. Where a structure was tested more than once in an assay, its records may differ in their call. Active and inactive are the calls of the source. Calls follow the shape of the dose curve; as a rule, active = well fitted cell-killing curve with a large enough effect in the repeat runs; inconclusive = weak or mixed curves, or effect the other way; inactive = no such curve, though single readings can be large or run the other way.
# Assay: qHTS assay to identify small molecule antagonists of the sonic hedgehog signaling (Shh) pathway - cell viability counter screen (AID 1259367); also: nearly all actives have a fitted effect of over 55% in size
# Conditions: NIH/3T3 Gli1-Luc viability, CellTiter-Fluor, 24 h; series mostly up to 92.4 µM; viability change, negative = cytotoxic: at the top concentration
# Text: National Center for Advancing Translational Sciences [NCATS]
# NIH Chemical Genomics Center [NCGC]
# U.S. Environmental Protection Agency [EPA]
# National Institutes of Environmental Health Sciences [NIEHS]
# National Toxicology Program [NTP]
# U.S. Food and Drug Administration [FDA]
# The sonic hedgehog (Shh) pathway is essential for normal embryonic development. Dysregulation of the Shh pathway can cause severe developmental defects in organs. Therefore chemicals that interfere with the pathway are potential developmental toxicants. A cell line designated 3T3Gli1-Luc (DMB/OARSA/CFSAN/FDA, Laurel, MD), a NIH/3T3 derived clone containing stably integrated Gli1-Luc reporter is used to detect chemical interference of the Shh pathway, by changes in the expression of the firefly Luc gene under the control of the Gli1 transcriptional response element. This cell line was used to screen Tox21 libraries for identifying and prioritizing the potential developmental toxicants that interfere Shh pathway. Conditioned medium-stimulated mode was used to screen for chemicals inhibiting Shh signaling. The cytotoxicity of the compounds was tested in parallel by measuring the cell viability using CellTiter-Fluor assay system (Promega, Madison, WI) in the same wells.
# Tox21 Assay Protocol Summary:
# 3T3 Gli1-Luc cells were dispensed at 2,000 per well in 5uL of culture medium into white solid bottom 1536-well plates (Greiner Bio-One, Monroe, NC) using a Multidrop Combi (Thermo Scientific, Waltham, MA) dispenser. The assay plates were incubated at 37 C and 5% CO2 for 4hr, and then 23nL of compounds dissolved in DMSO and positive control were transferred using a Pintool station (Wako, San Diego, CA). The compound transfer was followed by the addition of 1ul conditioned medium or assay buffer using two separate tips of Flying Reagent Dispenser (FRD, Aurora Discovery, San Diego, CA). The assay plates were incubated at 37C and 5% CO2 for 24hr. For viability read, after 23hr of compound treatment, 1uL of CellTiter-Fluor reagent (Promega Corporation, Madison, WI) was added to each well of the assay plates using Flying Reagent Dispenser (FRD, Aurora Discovery, San Diego, CA) and incubated the assay plates at 37C for 1hr. The fluorescence signal was quantified using a ViewLux plate reader (Perkin Elmer, Shelton, CT).
# Potency is read from the fitted curve at half-maximal effect.
Structure (SMILES),Potency,"viability change, negative = cytotoxic"
CCCCOC(=O)COc1ccc(Cl)cc1Cl,inactive,
Cc1occc(=O)c1O,inactive,
C=CCOC(=O)c1ccccc1C(=O)OCC=C,inactive,
OCCOCCN1CCN(C2=Nc3ccccc3Sc3ccccc32)CC1,inactive,
O=S1(=O)CC=CC1,46.9 µM (active) and inactive,
C[Si](O[Si](C)(C)C)O[Si](C)(C)C,inactive,
O=C(O)c1ccc(C(=O)O)cc1,inactive,
O=C(O)c1cc(O)c(O)c(O)c1,,-7.43% [at 42.5 µM] (inactive)
CCc1cccc(C)c1N,inactive,
CCCCCCCCCCCCCCCO,,0.562% (inactive)
CCCCCCCCCCCCS,inactive,
CCOC(=O)NNc1nncc2ccccc12,inactive,
Cc1ccc(N(C)C)cc1,inactive,
CCC(O)OC(O)CC (stereo not given),inactive,
O=C(O)[C@H](O)[C@@H](O)[C@H](O)[C@H](O)CO,inactive,
CC(=O)c1ccccc1,inactive,
OCc1cccnc1,inactive,
CSCCC=O,inactive,
COc1cc(Cc2cnc(N)nc2N)cc(OC)c1OC,inactive,
NNc1nncc2ccccc12,61.1 µM (active),1.95% [at 19 µM] (inactive)

Structure (SMILES),Potency,"viability change, negative = cytotoxic"
Cc1ccc(S(N)(=O)=O)cc1,inactive,
ON=C1CCCCC1,,1.57% (inactive)
COc1ccc(Cl)cc1C(=O)NCCc1ccc(S(=O)(=O)NC(=O)NC2CCCCC2)cc1,inactive,
CC(=O)CC(=O)Nc1ccccc1,inactive,
COc1ccc(Nc2ccccc2)c(C)c1,inactive,
CCC(O)OCCCOC (stereo not given),28 µM (active) and inactive,
COc1ccc(NC(C)=O)cc1N,inactive,
CC[C@H](C)C(=O)O[C@H]1C[C@@H](C)C=C2C=C[C@H](C)[C@H](CC[C@@H]3C[C@@H](O)CC(=O)O3)[C@H]21,inactive,
CCCCCCCCC/C=C/CC1CC(=O)OC1=O (stereo not given),inactive,
CCCCCCCCCCCCc1ccccc1,inactive,
COCCCOc1ccnc(CS(=O)c2nc3ccccc3[nH]2)c1C (stereo not given),inactive,
CCN(CC)c1ccc(C(=O)c2ccccc2C(=O)O)c(O)c1,inactive,
CC(C)c1ccc(S(=O)(=O)O)cc1,inactive,
CCCCC(CC)CO (stereo not given),inactive,
C#CCN(C)Cc1ccccc1,inactive,
FC(F)(F)c1ccc(Cl)c(Cl)c1,inactive,
CCCCC(CC)COC(=O)CS (stereo not given),inactive,
CCCCCCCCCC,inactive,
CN(C)CCC(c1ccc(Cl)cc1)c1ccccn1 (stereo not given),68.7 µM (active),
